The values that follow come from ChEMBL document CHEMBL3988442, “University of Dundee, Small-Polar-MMV Screening Library” (2021).

Structures are written as SMILES. Hit rate of the full screen: of about 48,000 compounds, about 13,000 (27%) showed an effect of 50% or more. This is one part of the list.

For the assay, the system named is Wolbachia pipientis. The assay can be described thus: Anti-Wolbachia Cell-Based Screen. It is filed as functional. Details: scale not given: in the data most compounds retested in dose-response had high values. The note with it: 5 µM.
For `CCCN1CCC(N2CCN(c3cc(C)nc(C)c3)CC2)CC1`, the “Percent Effect” value turned out to be -11.77%.

As for `Cc1ccccc1[C@@H]1CN(Cc2nc3ncccn3n2)C[C@H]1C(=O)O`, the “Percent Effect” value is given as -5.6%.

With `CN1CCN(S(C)(=O)=O)c2cc(F)ccc21`, the “Percent Effect” value was -2.725%.

For `CN1CCCN(C(=O)c2cnc(Cc3c(Cl)cccc3Cl)nc2O)CC1`, the “Percent Effect” value is 6.628%. Next, `Cn1cc(CN2CCc3ncnc(C4CCOC4)c3CC2)cn1` (configuration not stated): 2.928%; `COc1ccccc1-c1cc(C(=O)Nc2nc[nH]n2)[nH]n1`: 103.1%. The figure for `CCCC1CN(CC(C)C)C(=O)c2cccnc2O1` (configuration not stated) is 72.42%; for `COc1ccc(C(=O)N(C)Cc2cc(C)on2)c(OC)c1` it is -3.822%. As to `COc1cc(C(=O)N2CCC3(CC2)Nc2ccccc2NC3=O)ccn1`, the “Percent Effect” value is 31.29%.

Regarding `Cc1cccc(OCC(=O)N(C)C2CCN(CC3CCOC3)CC2)c1` (configuration not stated), the “Percent Effect” value is on record as -8.689%. Next, `Cc1ccccc1N1CC(C)N(C(=O)CCn2cccn2)CC1=O` (configuration not stated): 17.53%; `CCn1cc(S(=O)(=O)NC2CCCN(CC3CCCCC3)C2)cn1` (configuration not stated): 19.95%; `CN(C)c1ccccc1C(=O)N1C[C@@H](CN2CCC(O)CC2)[C@@H](CO)C1`: -115.2%. Regarding `OCCOc1cc(F)ccc1NCc1nc(-c2ccoc2)no1`, the “Percent Effect” value is given as -6.724%. The figure for `Cc1n[nH]c(C)c1CCC(=O)N[C@@H]1CCC[C@@H](Oc2ccccc2)[C@@H]1O` is 124.4%. Next, `COCCCNC(=O)CN(C)C(C)c1nc(C(C)C)no1` (configuration not stated): 126.4%; `O=C(NCCC1=CCCCC1)C1CCN(c2ccc3nncn3n2)CC1`: 0.9872%. Next, `CCOC(=O)NCCC(=O)NCc1ccnc(Oc2ccc(F)cc2)c1`: 11.47%; `Cc1nnc(NC(=O)N2CCN(Cc3ccc(F)cc3)C(=O)C2)s1`: -5.387%; `NCc1cn(-c2ccccc2C(=O)NCc2ccccc2)cn1`: 2.452%. On to `CCc1sc(C(=O)Nc2cnn(CCN(C)C)c2)cc1C`, for which the “Percent Effect” value was 11.53%. Take `CC(C)CN1C(=O)CC[C@]12CC[C@@H](NC(=O)NCc1cccnc1)CC2.O=C(O)C(F)(F)F`: the “Percent Effect” value worked out at 100.3%. Next, `COc1ccccc1C(=O)N(C)C1CCN(c2ccccn2)CC1`: 177.1%; `CCc1c(NCc2ccncc2)cnn1CC(C)C`: -6.7%; `COCc1nc(C(=O)NS(=O)(=O)c2ccc(OC)c(C)c2)cs1`: -15.7%. With `CN(Cc1ccsc1)C(=O)c1nc(N2CCCCC2)ncc1Cl`, the “Percent Effect” value is listed as 3.668%.

Take `CC(C)(C)CN1Cc2cc3c(cc2NCCC1=O)OCO3`: the “Percent Effect” value is reported as 93.04%.

As to `CNc1ccc(CC2CCCN(C(=O)c3cnccn3)C2)nn1` (configuration not stated), the “Percent Effect” value came to 132.6%. Next, `Cc1cc2[nH]c(CN3CCOC(Cc4ccccc4)C3)cc(=O)n2n1` (configuration not stated): -6.493%. Next, `CCn1cc2c(n1)C(COCC1CC1)CN(C(=O)c1ccco1)C2` (configuration not stated): 0.7054%; `[O-][S+](CCN1CCc2[nH]nc(C(F)(F)F)c2C1)c1ccccc1` (configuration not stated): -3.726%. Regarding `COCC(C)N(C)C(=O)CCc1c(C)nc2c(C#N)cnn2c1C` (configuration not stated), the “Percent Effect” value was -1.234%. For the molecule `COC(=O)CNC(=O)c1sccc1N(C)S(=O)(=O)c1ccc(Cl)cc1`, the “Percent Effect” value was 108.4%. Next, `Cc1cccc(Nc2cc(C)nc(C3CCCCN3CC(N)=O)n2)n1` (configuration not stated): 123.2%; `Cc1nn(C)c(C)c1CC(=O)NCc1cccnc1OC1CCCC1`: 8.742%. As to `N#CCCn1cnc2c(F)cc(Br)cc2c1=O`, the “Percent Effect” value came out at 102.6%. The figure for `CCN(CCC#N)Cn1ncc2cn(-c3ccccc3)nc2c1=O` is 15.78%; for `CCOc1ccccc1OC1CCN(C(=O)c2cc[nH]n2)CC1` it is -11.18%. As for `Cc1cc(C)c2c(N(C)CC3CCOC3)ncnc2n1` (configuration not stated), the “Percent Effect” value was 14.02%. With `COc1ccc(N2CCCC3(C2)CN(c2cccnc2)CCO3)cc1.O=C(O)C(F)(F)F` (configuration not stated), the “Percent Effect” value is listed as 0.9473%.

As to `CCSc1ncc(CN2CCN(c3ncc(C)c(N)n3)CC2)cn1`, the “Percent Effect” value was -0.8762%. Next, `C=C(C)CN(Cc1cccc(O)c1)C1CCC(O)CC1` (configuration not stated): 3.823%. As for `Cc1ccc(-c2nc(CN3CCn4c(C)nnc4C3)cs2)o1`, the “Percent Effect” value is given as 51.15%.

`Cn1ccc2c(C(=O)NCC3(C(N)=O)CCOCC3)cccc21`: the “Percent Effect” value is -19.6%.

With `CC(=O)N1CCCC(Cc2nccn2C)C1` (configuration not stated), the “Percent Effect” value is reported as 104.6%. Next, `O=C(c1scc2c1OCCO2)N1CCC(Cc2cccc(CO)c2)C1` (configuration not stated): -12.67%; `O=C(O)C(F)(F)F.O=C(c1ccnnc1)N1CCN2C[C@H](Oc3cccc(F)c3)C[C@H]2C1`: -26.48%.

With `Cc1nccn1-c1ccc(CNC(=O)c2ccc[nH]2)cn1`, the “Percent Effect” value is listed as 15.47%. On to `Brc1cc(CNCc2nnc3n2CCC3)cs1.Cl`, for which the “Percent Effect” value is on record as -5.919%. Next, `CCc1nc(C)ncc1C(=O)N1CCN(CC)c2ccccc21`: -9.426%.

`Cc1nc(CSc2nc(=O)ccn2C(C)C)cs1`: the “Percent Effect” value was -10.57%. The figure for `Cc1ncc(CNC(=O)Cc2ccsc2)c(C2CCCN2C)n1` (configuration not stated) is 124.7%.
